RORgamma inh: inhibitors of mouse ROR gamma transcriptional activity | P51450 | Drosophila S2 Gal4-RORgamma UAS-luciferase reporter, 20 h | Potency, µM (top dose mostly 53.6 µM), without a hit: top-dose activity change, negative = inhibition, most hits filed as inhibitors | 310,000 compounds, 5.4% hits | AID 2551; also: nearly all actives have a fitted effect of over 60% in size
Target sequence (P51450 whole entry, looked up, the tested form may be a part): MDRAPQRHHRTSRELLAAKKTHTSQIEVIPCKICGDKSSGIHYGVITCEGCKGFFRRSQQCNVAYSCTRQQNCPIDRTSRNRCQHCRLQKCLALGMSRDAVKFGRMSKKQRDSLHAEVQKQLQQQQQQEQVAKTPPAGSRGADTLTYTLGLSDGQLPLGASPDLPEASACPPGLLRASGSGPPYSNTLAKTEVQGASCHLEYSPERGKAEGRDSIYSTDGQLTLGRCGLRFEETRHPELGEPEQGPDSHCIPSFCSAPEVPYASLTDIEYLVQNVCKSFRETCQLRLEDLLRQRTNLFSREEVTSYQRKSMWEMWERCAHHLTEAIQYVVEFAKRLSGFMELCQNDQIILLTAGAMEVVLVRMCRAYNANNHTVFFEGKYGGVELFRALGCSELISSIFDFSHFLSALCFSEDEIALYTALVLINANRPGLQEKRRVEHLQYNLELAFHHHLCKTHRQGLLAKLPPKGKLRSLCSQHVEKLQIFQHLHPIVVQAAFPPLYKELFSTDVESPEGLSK
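A Gal4/UAS one-hybrid system in insect cells: metallothionein-promoter Gal4–ROR gamma fusion plus Photinus luciferase reporter. Copper sulfate 700 uM final, 20 hr ambient incubation, luminescent detection after 10 min with reagent.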
Tau ThT inhib: tau fibrillization inhibition (ThT binding); P10636; recombinant tau K18 P301L, heparin-induced fibrillization, ThT fluorescence; Potency, µM (highest dose often 57.4 µM), inactives show at the highest dose activity, negative = inhibition, actives largely listed as inhibitors; 270,000 compounds, 2.1% hits; AID 1460; also: nearly all actives have a fitted effect of over 55% in size
Target sequence (P10636 561-689 P618L limits assumed): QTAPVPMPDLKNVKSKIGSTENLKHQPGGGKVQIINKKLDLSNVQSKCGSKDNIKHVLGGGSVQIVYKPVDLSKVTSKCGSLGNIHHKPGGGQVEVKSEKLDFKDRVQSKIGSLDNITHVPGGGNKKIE
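In this qHTS, human K18 P301L tau is incubated with compound and heparin for 6 hr at 37 C, and Thioflavin T fluorescence then reports fibril load.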
Tau fluor cs: counter-screen for tau fibril formation inhibitors; tau K18 P301L Alexa594 fluorescence, heparin fibrillization; Potency, µM (series often up to 57.7 µM), for the others: at the highest dose activity change, negative = decrease; 280,000 compounds, 0.93% hits; also: nearly all actives have a fitted effect of over 55% in size
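Human tau K18 P301L (15 uM unlabeled, 0.24 uM Alexa 594-labeled) in 100 mM sodium acetate pH 7 with 20 uM heparin, 6 hr at 37 C. ThT 30 uM added, 1 hr ambient; Alexa 594 FP and total fluorescence read at 555/632 nm.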
Tau FP inhib: blocks human tau fibril formation measured by polarization; 280,000 compounds, 0.39% hits; P10636; K18 P301L tau heparin fibrillization, Alexa594 FP, 6 h; Potency, µM (highest dose often 57.7 µM), for inactives: top-dose activity, negative = inhibition, most hits filed as inhibitors; also: nearly all actives have a fitted effect of over 55% in size
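Steps: dispense K18 P301L tau (15 uM plus 0.24 uM Alexa 594 tracer, final) in pH 7 sodium acetate; add compound; add heparin (20 uM final); incubate 6 hr, 37 C; add ThT (30 uM final); after 1 hr ambient, read FP.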
VP16 counter: counter-screen for ROR gamma inhibitors: Gal4-VP16 reporter. Drosophila S2 Gal4-VP16 UAS-luciferase, luminescence, 20 h. Potency, µM (highest dose often 53.6 µM), inactives show at the highest dose activity, negative = inhibition, most hits filed as inhibitors. 310,000 compounds, 3.5% hits. AID 2546;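 also: Gal4-VP16 expression switched on by copper sulfate through the metallothionein promoter; nearly all actives have a fitted effect of over 50% in size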
Numbers without * were called inactive; ? = inconclusive; / = no result shown; ! = not active in a repeat; [ ] = remark or other dose. An excerpt weighted towards active compounds, which were near 7.3% of everything screened. Calls follow the shape of the dose curve; as a rule, active = well fitted curve in the direction sought with a large enough effect; inconclusive = small, poorly fitted or top-dose-only effect, or another doubt; inactive = no such curve, though single readings can be large; an effect the other way counts as inactive or inconclusive. % is scaled to controls: 0 for no effect and ±100 for the full control effect; potency is read from the fitted curve at half-maximal effect.

SMILES	RORgamma inh	Tau ThT inhib	Tau fluor cs	Tau FP inhib	VP16 counter
Cc1cc2nn(-c3ccc(F)cc3)nc2cc1NC(=O)c1cccc2c(Cl)cccc12	/	0%	1%	-2%	/
CCOc1ccccc1NC(=O)c1ccc(F)c(S(=O)(=O)NCc2ccc3c(c2)OCO3)c1	/	-1%	-19%	-5%	/
CC(C)C(=O)NNC(=O)CN1CCN(c2nc(-c3ccccc3)cs2)CC1	3%	2%	-10%	-11%	0%
Fc1ccc(-c2n[nH]c(=S)n2-c2ccc3c(c2)OCCO3)cc1	13µM*	-3%	-2%	0%	-25%
Cn1c(NCc2c(O)ccc3ccccc23)nc2ccccc21	18%	?	18µM*[quencher]	9%	-4%
COc1cccc(COC(=O)c2ccc(-c3nnn(Cc4cccc(OC)c4)n3)cc2)c1	/	0%	-21%	-14%	/
CCc1ccccc1NC(=S)N(CCN(C)C)C(C)c1ccccn1 (configuration not stated)	?	-3%	-3%	1%	2%
Cc1ccccc1-c1n[nH]c(=S)n1/N=C/c1c(C)nn(-c2ccccc2)c1C	4.5µM*	-10%	-6%	-4%	?
Cc1cccnc1N(C(=O)Nc1ccccc1)C1=NCC(C)(C)S1	10µM*	-2%	3%	6%	?
CCOc1ccc(/C=C/C(=O)Nc2ccc3nc(N(CC)CC)cc(C)c3c2)cc1OC	/	7.1µM*	?	?	/
CC(C)(C)C(=O)N1CCc2cc(-c3csc(N)n3)ccc21	13µM*	?	-16%	9%	10µM*
Cc1cc(C)n(CCc2nc3c4ccccc4nc(N4CCN(c5ccccc5)CC4)n3n2)n1	/	-4%	-4%	-6%	/
CCN(CC)S(=O)(=O)c1cc(C(=O)OCC(=O)Nc2cccc(S(=O)(=O)N(C)C)c2)ccc1F	9%	-3%	?	?	-3%
CCOC(=O)c1sc2nc3c(SCCC(=O)O)cc(C(=O)c4cc(OC)ccc4O)cn3c(=O)c2c1C	?	25µM*	-24%	-4%	-7%
COC(=O)C1=C(C)Nc2nc3ccccc3n2C1c1cc(OC)c(OC)c(OC)c1 (configuration not stated)	13µM*	-8%	-7%	3%	-14%
CC1S/C(=N/N=C/c2cccc([N+](=O)[O-])c2)NC1=O (configuration not stated)	7%	-13%	-24%	7%	-9%
CCCC1S/C(=N/N=C/c2ccco2)NC1=O (configuration not stated)	1.6µM*	-6%	3%	6%	3.2µM*
CC(=O)Nc1ccc(-c2csc(NNC(=O)c3ccccc3)n2)cc1	8.9µM*	6%	1%	-3%	-4%
S=C(NCc1ccco1)Nc1ccc(Cl)cc1	11µM*	-1%	-9%	-2%	?
O=Cc1ccc(N2CCCC2)o1	-1%	-3%	-3%	4%	3%
O=C(Cn1cnc2cc([N+](=O)[O-])ccc2c1=O)NC1CCS(=O)(=O)C1 (configuration not stated)	-17%	-14%	-2%	4%	-6%
COc1ccc(/C=C2/SC(=S)N(NS(=O)(=O)c3ccccc3)C2=O)cc1	31%	/	/	/	-16%
COc1ccc(CC(=O)N[C@@H](CCSC)C(=O)N2CCC3(CC2)NCCc2[nH]cnc23)cc1	2%	/	/	/	20%
CC(=O)Nc1nc2ccccc2n1Cc1ccc(Cl)cc1	1.1µM*	-4%	-7%	-5%	1.6µM*
COc1cc(CNC(=O)c2ccc3nc(Cc4ccccc4)oc3c2)cc(OC)c1OC	/	-15%	-12%	8%	/
SMILES	RORgamma inh	Tau ThT inhib	Tau fluor cs	Tau FP inhib	VP16 counter
CCN/N=C(\Cc1nc2ccccc2[nH]1)c1ccccc1	?	?	-10%	6%	-15%
N#CC1=C(N)C(C#N)(C#N)C(c2ccncc2)C2CN(C(=O)OCc3ccccc3)CC=C12 (configuration not stated)	?	25µM*	-15%	?	0%
CC(=O)N1CCN(c2ccc(NCc3ccc4c(c3)OCO4)cc2)CC1	28%	16µM*	?	?	-6%
O=C1NC(c2ccccc2)=C(c2ccc3ccccc3n2)C(c2ccncc2)N1 (configuration not stated)	1%	11µM*	?	-16%	-4%
COc1cc(/C=N/NC(=S)NC2CC3CC2C2C=CCC32)ccc1O (configuration not stated)	1.6µM*	?	11µM*[quencher]	13%	4.5µM*
CCc1ccc(/C=N/n2c(COc3ccccc3)n[nH]c2=S)cc1	0.89µM*	/	/	/	?
COc1ccc(NC(=S)NCc2ccccc2Cl)c(OC)c1	13µM*	/	/	/	7.1µM*
COc1c(-c2ccc(O)c(O)c2)oc2cc(O)cc(O)c2c1=O	?	?	?	-6%	11µM*!
COCCCNC(=S)NNC(=O)C1CC1c1ccc(C(C)(C)C)cc1 (configuration not stated)	4.5µM*	-2%	-8%	-3%	-13%
COc1cccc(C(=O)Oc2ccc(/C=N/NC(=O)c3ccncc3)cc2OC)c1	-27%	/	/	/	-15%
OCC1CCCN(C(=S)Nc2ccc(OC(F)F)cc2)C1 (configuration not stated)	-25%	-6%	-5%	-6%	6%
O=c1cc(N2CCc3ccccc32)[nH]c(=O)n1-c1ccc(Br)cc1	-16%	28µM*	-28%	?	1%
COc1ccc(C)cc1NC(=O)Cc1c(C(=O)O)c(C)cn1C	/	1%	-3%	5%	/
O=C(CCc1ccccc1)NC(=S)Nc1ccc(S(=O)(=O)N2CCOCC2)cc1	22µM*	-5%	-27%	-4%	-20%
CCOc1ccc(CCNC(=O)CCCn2nc(C)c3c(C)n(-c4ccccc4)nc3c2=O)cc1	-7%	/	/	/	-15%
Cc1ccc(NC(=S)Nc2cccc3cnccc23)cc1	?	?	-14%	?	?
CCCCNC(=O)c1sc(=S)n2c1[nH]c(=O)c1ccccc12	16%	16µM*	?	?	-8%
Cc1cccc(N2CCN(C(=O)CN3C(=O)COc4ccc(S(=O)(=O)N5CCCC5)cc43)CC2C)c1 (configuration not stated)	/	?	-13%	-7%	/
Cc1ccc(OCC(=O)NC(=S)Nc2ccccn2)c(Br)c1	10µM*	/	/	/	11µM*
O=C(CSc1ccc(-c2ccccn2)nn1)c1ccc(F)cc1	-27%	-16%	-14%	2%	16%
O=C(CN1CCCc2ccccc21)N/N=C/c1ccccc1	-4%	?	?	11%	?
COc1ccc2cc(C(=O)C3CCCN(Cc4cccc(C)n4)C3)ccc2c1 (configuration not stated)	2µM*	-14%	-12%	1%	13µM*
CCn1c(O)c(N=NC(=S)NCC2CCCO2)c2ccccc21 (configuration not stated)	0.28µM*	?	-22%	-1%	1.8µM*
O=S(=O)(c1ccc(-c2cc(C(F)(F)F)on2)s1)N1CCN(c2ccc(F)cc2)CC1	/	5%	-4%	1%	/
C1CCN(c2nc3nonc3nc2N2CCCC2)C1	24%	-1%	1%	0%	0%
O=C(Nc1ccc(-c2nc3ccccc3o2)c(O)c1)c1ccccc1	/	-5%	-1%	-6%	/

Screens deposited in PubChem BioAssay by National Center for Advancing Translational Sciences (NCATS).
